Screening results as filed in PubChem BioAssay.
USP17 block – blocks human USP17 ubiquitin-rhodamine cleavage; A8MUK1; purified USP17, Ub-rhodamine cleavage fluorescence, 3 h; inhibition, % at 50 µM; hit rate 6.5% among 47,000; AID 1645855
USP30 block – inhibitors of human USP30 deubiquitinase. Q70CQ3. purified USP30, Ub-rhodamine cleavage fluorescence. inhibition, % at 25 µM. hit rate 5.3% among 47,000
USP10 inh – inhibitors of human USP10 deubiquitinase. purified USP10, Ub-rhodamine fluorescence, 60 min. inhibition, % at 20 µM. hit rate 1.1% among 47,000
USP8 inh – blocks human USP8 ubiquitin-rhodamine cleavage; P40818; purified USP8, Ub-rhodamine cleavage fluorescence, 30 min; hit rate 4.2% among 47,000; inhibition, % at 20 µM; AID 1645853
USP28 inh – blocks human USP28 ubiquitin-rhodamine cleavage; Q96RU2; AID 1645857; hit rate 3% among 47,000; inhibition, % at 25 µM; purified USP28, Ub-rhodamine cleavage fluorescence, 30 min
An asterisk follows results filed as active; i = inactive; / = no result shown. This is a sample that favours compounds with a hit; in the whole collection about 14% have one here. Cut-off read from the data, not from the text of the source: active = inhibition above about 30%; inactive = the rest.

SMILES	USP17 block	USP30 block	USP10 inh	USP8 inh	USP28 inh
Cc1noc(-c2ccc3nnc(CC(=O)Nc4ccc(F)c(C)c4)n3c2)n1	-9	-36	-2	-240	-14
O=C(CSc1ncccc1C(=O)Nc1ccnn1Cc1ccccn1)Nc1ccc2c(c1)OCO2	0	-5	-2	6	-2
CCCc1cc(C2CCCN2S(=O)(=O)c2ccc3c(c2)OCCN3C(C)=O)no1 (centres undefined)	-6	0	-1	-10	49*
COc1ccc(-c2csc(-c3cc4c([nH]c3=O)CC(c3ccco3)CC4=O)n2)cc1 (centres undefined)	21	-188	-6	-16	-23
Cc1cccc(-c2nnn3c2nc(NCC2CCCO2)c2ccccc23)c1 (centres undefined)	58*	66*	26	67*	3
CCOC(=O)N1CCN(S(=O)(=O)c2ccc(C(=O)Nc3ccccc3Oc3ccccc3)cc2)CC1	2	21	6	2	-1
COc1ccc(Cn2c(C(=O)O)c(CNCc3cccs3)c3ccccc32)cc1	24	11	-4	8	26
COc1ccc(-c2cc3nccc(C4CCNCC4)n3n2)cc1	-7	25	1	3	10
c1cc2nc3c(nc2c2nonc12)CCCC3	1	-6	0	15	-2
Cc1nn(C)c(Cl)c1CN1CCC(C(=O)Nc2cccc(-c3cccc(F)c3)c2)CC1	-16	-11	-6	-11	19
CCN1CCc2nc3ccccc3c(C(=O)Nc3ccc(F)cc3)c2C1	-69	-246	-2	-24	-56
CC[C@H](C)C[C@H]1CC[C@](O)([C@](C)(O)C(=O)N[C@@H]2C(=O)N3NCCC[C@@H]3C(=O)N(O)[C@@H](C)C(=O)NCC(=O)N3NCCC[C@H]3C(=O)N(O)[C@H](C)C(=O)O[C@H]2C(C)C)O[C@@H]1C	41*	61*	-2	0	48*
Cn1nc(-c2ccccc2)c(COC(=O)c2ccc([N+](=O)[O-])cc2)c1Cl	60*	11	8	5	-3
CN(C)c1ccc(CN2CCOC[C@H]2c2ncc(-c3cccnc3)[nH]2)cc1	-66	-38	-1	33*	2
COc1cccc(NS(=O)(=O)c2cc(C(=O)N3CCCCC3)ccc2NCc2ccccc2OC)c1	-15	-31	3	-8	-10
O=C(O)c1ccccc1C(=O)Nc1ccc(SC(C(=O)Nc2ccccc2Cl)c2ccccc2)cc1 (centres undefined)	47*	4	49*	-1	24
COc1ccc(C(=O)COC(=O)c2ccccc2NS(=O)(=O)c2ccc(O)c([N+](=O)[O-])c2)cc1	74*	47*	63*	62*	60*
CN(C)CCCNC(=O)c1cc2cn(C3CCCC3)cc2s1	6	-37	-3	63*	-4
COc1ccc(NC(=O)Nc2ccc(CCc3nc4ccccc4[nH]3)cc2)c(OC)c1	59*	76*	12	24	28
O=C(Nc1ccc2c(c1)OCO2)c1cnc(N2CCOCC2)nc1	40*	0	0	81*	17
O=S(=O)(c1ccc(F)cc1)N1CCC[C@@H](Cn2nnc(-c3cccnc3)n2)C1	9	10	0	13	12
O=C(Nc1nc(-c2ccccc2)ns1)c1ccc2ncsc2c1	41*	12	36*	17	9
COc1ccc(N2C(=O)[C@@H]3Cc4c([nH]c5ccccc45)C(C)(C)N3C2=O)c(OC)c1	47*	-22	3	-9	-21
Cn1cc(CN2CC[C@H]3C[C@H](C(=O)Nc4cccnc4)O[C@@H]3C2)cn1	/	37*	3	-27	10
Cc1ccc2c(c1)C(=O)NC1(CCN(C(=O)c3ccccc3)CC1)N2C	11	18	1	14	11
SMILES	USP17 block	USP30 block	USP10 inh	USP8 inh	USP28 inh
COc1ccc(CNC(=O)C2CCCN(c3cc(=O)n(C)c(=O)n3C)C2)cc1 (centres undefined)	-16	-82	-8	-16	-22
COc1ccc(CC(=O)NC2CCN(c3ccc(C)cc3)C2=O)cc1 (centres undefined)	38*	17	3	-3	16
CC(O)[C@H](NC(=O)[C@H](Cc1ccccc1)NC(=O)[C@H](Cc1ccccc1)n1c(=O)[nH]c2ccccc2c1=O)C(=O)O (some centres undefined)	-3	16	2	-80	17
Cc1cccc(NC(=O)CN2C(=O)CC(c3ccccc3)=Nc3ccccc32)c1C	16	34*	17	11	0
CN1C[C@@H]2C[C@H](NC(=O)Nc3ccc(F)cc3)CN2Cc2ccccc21	-2	9	0	11	0
O=C(Nc1nc2c(s1)CCCC2)c1cccc(Br)c1	0	-2	4	4	19
COc1cccc2cc(C(=O)N3CCc4nc(NC(=O)C5CCCO5)sc4C3)oc12 (centres undefined)	34*	-8	-5	-22	14
Cc1ccc2c(c1)-c1onc(C(=O)NCCc3c[nH]c4ccccc34)c1CO2	33*	-37	-1	-14	7
O=C(Cn1c(=O)n(Cc2ccc3c(c2)OCO3)c(=O)c2ccccc21)NCC1CCCO1 (centres undefined)	8	24	2	22	21
